# PubChem BioAssay AID504834 (National Center for Advancing Translational Sciences (NCATS), 2011)
# The campaign covered roughly 320,000 compounds. About 22,000 (6.9%) were called active. A call without a number means that no potency is given here. Not shown: some 27% with an inconclusive outcome. Calls come from the whole dose curve; as a rule, active = well fitted inhibition curve with a large enough effect; inconclusive = small, poorly fitted or top-dose-only effect, or another doubt; inactive = no such curve, though single readings can be large or run the other way. The sample as a whole holds a higher share of actives than the screen did.
# Test: Primary qHTS for delayed death inhibitors of the malarial parasite plastid, 96 hour incubation
# Conditions: P. falciparum luciferase reporter growth; series mostly up to 28.7 µM
# Procedure, shortened: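 Two parasite generations (96 h, 37 C, 5% CO2) of compound exposure in infected erythrocytes (0.05% parasitemia, 2% hematocrit). Luciferase-reporter P. falciparum; decreased luminescence indicates inhibited growth, aimed at apicoplast-acting delayed death.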
# Potency is the fitted concentration of half-maximal effect.
row,Compound,Potency
1,c1ccc(-c2cc(-c3nnc4sc(-c5ccccn5)nn34)[nH]n2)cc1,inactive
2,CCOC(=O)CCc1c(C)c2ccc(OCc3nn[nH]n3)c(C)c2oc1=O,inactive
3,COc1ccc(CCNC(=O)CCNS(=O)(=O)c2cc(Br)cnc2N)cc1OC,inactive
4,CCN(C(=O)CSc1nnnn1-c1ccccc1OC)C1CCS(=O)(=O)C1 (stereo not given),inactive
5,COc1ccc(CNC(=O)[C@H](Cc2c[nH]c3ccccc23)NC(C)=O)cc1OC,inactive
6,O=C(Nc1ccccc1N1CCN(C(=O)c2ccccc2)CC1)c1ccco1,inactive
7,Cc1nc2ccccn2c(=O)c1NC(=O)c1cccs1,inactive
8,COc1cccc(C2CC(c3cccs3)=NN2C(=O)CSC2=NCCS2)c1OC (stereo not given),6.57 µM (active)
9,COCCn1cnc2c1c(=O)n(CC(=O)NN)c(=O)n2Cc1ccccc1,inactive
10,Cc1ccc(NC(=O)NC(=O)c2ccccc2)cc1F,inactive
11,CCCc1cc(=O)oc2c(C)c(OCC(=O)Nc3ccccn3)ccc12,inactive
12,COc1ccc(S(=O)(=O)NCCOc2ccccc2)cc1F,inactive
13,O=C(O)c1c(NC(=O)N2CCCC2)sc2c1CCCC2,inactive
14,Cn1cnc2c1c(=O)n(Cc1c(Cl)cccc1Cl)c(=O)n2C,inactive
15,Cn1ccsc1=NC(=O)c1cc(S(=O)(=O)N2CCOCC2)ccc1Cl,inactive
16,Cn1nc(C(=O)OCC(=O)N(Cc2ccccc2)C(C)(C)C)c2ccccc2c1=O,inactive
17,CCOC(=O)c1c(-c2ccccc2)oc2cc(Br)c(O)cc12,inactive
18,Cc1sc(NC(=O)C2=COCCO2)c(C#N)c1C,inactive
19,O=C(COC(=O)c1ccccc1)c1ccc2c(c1)OCCO2,inactive
20,CN(CCNC(=O)c1cc2c(-c3ccccc3F)nn(C)c2s1)C1CCCCC1,inactive
21,CCN(CC(=O)NCc1ccco1)S(=O)(=O)c1ccc(F)cc1,inactive
22,COc1cccc(C(=O)NCCS(=O)(=O)NCC2CCCO2)c1 (stereo not given),inactive
23,O=C(NNC(=O)C1CCCC1)c1ccc(F)cc1,inactive

row,Compound,Potency
1,COc1ccc(Nc2ccc([N+](=O)[O-])cn2)cn1,inactive
2,Fc1cc(F)c2nc(N3CCOCC3)sc2c1,3.7 µM (active)
3,N/C(=N\S(=O)(=O)c1ccc(Cl)cc1)N1CCOCC1,inactive
4,C[C@H](NC(=O)C1CC(=O)N(c2ccc3c(c2)OCO3)C1)C(=O)NCc1ccco1 (stereo not given in full),inactive
5,O=C(Cc1ccc(Cl)cc1)NC(=S)Nc1ccccc1O,inactive
6,COc1ccc(C)cc1N(C(=O)Cn1nnc(-c2ccc(C)o2)n1)C(C(=O)NC1CCCC1)c1ccncc1 (stereo not given),8.28 µM (active)
7,O=S(=O)(NCCc1ccccn1)c1cc(Cl)cc(Cl)c1O,inactive
8,CC(=O)N(C)c1ccc(NC(=O)C(F)(F)F)cc1,inactive
9,COC(=O)CCC(=O)N1CCCC(CO)(Cc2ccccc2)C1 (stereo not given),0.37 µM (active)
10,COc1ccc(-n2ncc3c2CC(C)(C)CC3NC(=O)CCc2c(C)nn(C)c2C)cc1 (stereo not given),10.4 µM (active)
11,COC(=O)C1=C(C)NC(=O)CC1c1ccccc1OC (stereo not given),inactive
12,O=C1C2C3C=CC(C4CC34)C2C(=O)N1/N=C/c1ccc(-c2ccccc2[N+](=O)[O-])o1 (stereo not given),13.1 µM (active)
13,COc1ccc(C2=NS(=O)(=O)N(C)C(C(=O)NC(C)c3ccccc3)=C2)cc1 (stereo not given),inactive
14,CC(C)c1nc(SCC(=O)Nc2cccc(C(=O)O)c2)c2c3c(sc2n1)CCCC3,inactive
15,CCCCC(=O)N/N=C(\C)CC(=O)Nc1cc(Cl)ccc1OC,inactive
16,Cc1c(CCC(=O)O)c(=O)oc2c(C)c(OCc3ccccc3Cl)ccc12,inactive
17,CCn1ncc(C2=NOC(C(=O)N3CCN(c4ccccc4)CC3)C2)c1C (stereo not given),inactive
18,O=C(c1cc(=O)c2ccccc2o1)N1CCN(c2ccccc2)CC1,inactive
19,COc1cccc(CC2(CO)CCCN(CC3=Cc4cc(OC)ccc4OC3)C2)c1 (stereo not given),inactive
20,CC(=O)Nc1ccc(-c2csc(NC(=O)Nc3ccccc3)n2)cc1,inactive
21,CCOC(=O)c1cc2c(nc1NC(=S)Nc1ccccc1)CC(C)(CC)OC2 (stereo not given),13.1 µM (active)
22,Cc1cccc(NC(=O)c2cccc(C(=O)Nc3cccc(C)c3C)n2)c1C,inactive
23,O=C(COc1ccc(F)cc1)N(CC1=CCS(=O)(=O)C1)c1ccccc1,inactive

row,Compound,Potency
1,Cc1cc(NC(=O)COc2ccccc2C#N)no1,inactive
2,C[n+]1cc(-c2ccccc2)oc1-c1ccccc1,inactive
3,CC1CCN(C(=O)Cn2nnnc2CN2CCOCC2)CC1,inactive
4,C=CCSc1ccc(S(=O)(=O)N2CCN(C)CC2)cn1,inactive
5,CN(c1ccccc1)S(=O)(=O)c1cccc(NC(=O)Cc2c(F)cccc2Cl)c1,14.7 µM (active)
6,COc1ccc(NS(=O)(=O)c2ccc(N3CCOCC3)c(NC(=O)c3ccccc3Br)c2)cc1,9.28 µM (active)
7,CC(C)=CCCC(C)CN1CCC(n2nccc2NC(=O)c2ccccc2)CC1 (stereo not given),14.7 µM (active)
8,CCOc1ccccc1C(=O)NCc1ccco1,inactive
9,O=C(O)c1ccc(/C=C2\SC(=S)N(NC(=O)c3ccc(Br)cc3)C2=O)cc1,inactive
10,O=C(CSc1nc2ccccc2[nH]1)c1cccs1,inactive
11,Oc1ccc(N=Nc2nccs2)c(O)c1,11.7 µM (active)
12,COC(=O)c1ccc([C@@H](O)[C@H](C)C(=O)CC(=O)OC(C)(C)C)cc1,inactive
13,CC(=O)Oc1ccc(N(C(C)=O)S(=O)(=O)c2ccc3ccccc3c2)cc1Br,inactive
14,Cc1nc(C)c(-c2csc(NCCc3ccccc3)n2)s1,inactive
15,CCOc1cc(N2CCOCC2)c(OCC)cc1NC(=O)COc1cccc(Cl)c1,inactive
16,COCCCN(C(=O)CSCc1ccc(C)cc1)c1c(N)n(Cc2ccccc2)c(=O)[nH]c1=O,inactive
17,CCOC(=O)c1sc2nc(C)nc(SCC(N)=O)c2c1C,inactive
18,O=C(NCc1ccco1)c1cnn2c(C(F)(F)F)cc(-c3ccco3)nc12,1.65 µM (active)
19,O=C(c1cccc(-n2cccc2)c1)N1CCN(S(=O)(=O)c2ccc(F)cc2)CC1,inactive
20,O=c1c2ccccc2nc(-c2ccco2)n1-c1ccc(Br)cn1,inactive
21,CN1c2ccc([N+](=O)[O-])cc2C(C)(C)C12C=Cc1cc(C(=O)O)ccc1O2 (stereo not given),inactive
22,Oc1ccc(N=Cc2c(O)ccc3ccccc23)cc1,6.57 µM (active)
23,O=C(Nc1ccc2c(c1)OCO2)C1CC1(Cl)Cl (stereo not given),inactive

row,Compound,Potency
1,CC(=O)Nc1ccc(/C=N/Nc2ccc(C(=O)c3c(C)cc4ccccn34)cc2[N+](=O)[O-])cc1,inactive
2,COCCCNC(=O)C1CC(=O)N(c2ccc(C)cc2)C1 (stereo not given),11.7 µM (active)
3,CN(CCc1ccccn1)C(=O)c1ccc(OC2CCN(Cc3ccccn3)CC2)cc1,inactive
4,CNc1nc(SC)nc(N(C#N)CC(=O)OC)n1,8.28 µM (active)
5,CC(=O)N1CCN(CC(c2ccccc2)c2ccccc2)CC1,inactive
6,CN1CCC[C@@H]1CCO[C@](C)(c1ccccc1)c1ccc(Cl)cc1,15.1 µM (active)
7,Nc1ccc(C(=O)NCc2ccccc2)cc1,inactive
8,CCn1c(=S)sc2c(=O)n(CC(=O)Nc3ccc(OC)cc3)c(C)nc21,inactive
9,COCCNC(=O)c1ccc(Cn2c(SCC(=O)NCC3CCCO3)nc3ccc(Br)cc3c2=O)cc1 (stereo not given),inactive
10,COc1ccc(S(=O)(=O)N2CCN(C(=O)N(C)C)C2C)cc1 (stereo not given),inactive
11,CCN(CC)S(=O)(=O)c1ccc(N2CCOCC2)c(NC(=O)C2CSC3(C)CCC(=O)N23)c1 (stereo not given),10.4 µM (active)
12,CCCOc1cccc(C(=O)Nc2nnn(CCC)n2)c1,4.65 µM (active)
13,O=C(Nc1ccn(Cc2ccccc2)n1)c1cccc(F)c1,inactive
14,COCCNc1nc(N)c([N+](=O)[O-])c(NCCO)n1,inactive
15,CCc1cccc(NC(=S)N(CCN(C)C)C2CCN(C(C)C)CC2)c1,inactive
16,Cc1occc1C(=O)NC1CCCN(Cc2ccc(CC(C)C)cc2)C1 (stereo not given),inactive
17,CC(=O)Nc1ccc(NC(=O)CSC2=NS(=O)(=O)c3ccccc3N2)cc1,inactive
18,COc1ccc(Cl)cc1NC(=O)COc1ccc2c(c1)OCO2,inactive
19,COc1ccc(NC(=O)CSc2ccc(-c3ccco3)nn2)c(OC)c1,14.7 µM (active)
20,Cc1ccnc(N2C(=O)c3ccc([N+](=O)[O-])cc3C2=O)c1,inactive
21,Cc1ccc(-c2noc(-c3ccccc3C(=O)NCC3CCCO3)n2)cc1 (stereo not given),inactive
22,c1ccc(CSCCc2ccncc2)cc1,inactive
23,CC(Cc1ccccc1)C(=O)N(C)Cc1ccccc1 (stereo not given),inactive

row,Compound,Potency
1,CCN(C(=O)COC(=O)CCOc1cccc(C)c1)c1c(N)n(Cc2ccccc2)c(=O)[nH]c1=O,inactive
2,O=C(NCCS(=O)(=O)NCc1ccc(F)cc1)c1ccccc1,inactive
3,Cc1csc(NC(=O)c2ccc(-c3ccc(Cl)cc3Cl)o2)n1,4.65 µM (active)
4,O=C(CN1C(=O)NC2(CCCCC2)C1=O)N1CCN(C(=O)c2cccs2)CC1,inactive
5,CSc1ccccc1NC(=O)c1ccc2c(c1)CCN2S(C)(=O)=O,inactive
6,Cc1ccc(O)c(NC(=O)c2cc(-c3ccco3)on2)c1,inactive
7,CCCn1c(N)c(N(CCOC)C(=O)C2CCCC2)c(=O)[nH]c1=O,inactive
8,Cc1ccc(N2C(=O)CC(Nc3cccc4ccccc34)C2=O)cc1 (stereo not given),inactive
9,O=C(Nc1cccc(Cl)c1)c1cc([N+](=O)[O-])ccc1N1CCN(CCO)CC1,3.29 µM (active)
10,NC(=O)C(Cc1ccccc1)NC(=O)C12CC3CC(CC(C3)C1)C2 (stereo not given),inactive
11,CCn1c(=N)c(C(=O)NCCCOC)cc2c(=O)n3cccc(C)c3nc21,inactive
12,CCOc1ccc2c(c1)C(c1ccc(C)cc1)=NNC(c1ccc(C)cc1)=N2,inactive
13,Cc1ccc(Cn2c(SCC(=O)N/N=C/c3ccccc3OCC(=O)O)nc3ccccc32)cc1,inactive
14,CCn1nc(C)c(/C=N/NC(=O)Cc2ccc(Cl)cc2)c1C,inactive
15,CC(C)CCn1c(=O)c2c(nc3n2CCCN3Cc2ccccc2)n(C)c1=O,6.57 µM (active)
16,Cc1ccc(S(=O)(=O)NC(=O)Nc2nc(-c3ccc(F)c(F)c3)cs2)cc1,inactive
17,O=S(=O)(Nc1ccccc1Cl)c1cccc2nsnc12,inactive
18,c1ccc2cc(CCCc3cc4ccccc4cn3)ncc2c1,inactive
19,O=C(CSc1ccc(-c2ccc(Br)cc2)nn1)NCC1CCCO1 (stereo not given),inactive
20,Cc1cccc(OCC(=O)NCC(=O)N/N=C/c2ccc(N(C)C)cc2)c1,7.38 µM (active)
21,O=C(CSc1nc(-c2ccccc2)cs1)Nc1cccc([N+](=O)[O-])c1,10.4 µM (active)
22,COc1ccc(OC)c(N=Cc2c(O)[nH]c3ccccc23)c1,inactive
23,CCN(CC)c1ccc(/C=N/NC(=O)CNC(=O)c2cccs2)cc1,inactive
